PINK1 expr mod: A Quantitative High throughput Screen to Identify Chemical Modulators of PINK1 Expression; PINK1 immunofluorescence, high-content cytometry, 24 h; Potency, µM (titrated, usually from 76.6 µM), inactives show at the top dose activation (PINK1 increase), actives largely listed as activators; actives 0.2% (n = 410,000); active means well fitted activation curve with a large enough effect; inconclusive means small, poorly fitted or top-dose-only effect; cell line not stated here; further: potency means the concentration at half of the fitted maximal effect; % of control where 0% means no effect; nearly all actives have a fitted effect of over 65% in size
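A stable cell line was treated with compounds at 5 concentrations for 24 hours, with CCCP as control. PINK1 levels and mitochondrial localization were measured by immunofluorescence with mitochondrial, cell and nuclear markers after fixation, read by laser-scanning cytometry.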
BCR signal inh: qHTS Assay to Find Inhibitors of Chronic Active B-Cell Receptor Signaling. ABC-DLBCL IkBa-CBG/CBR reporter, luminescence ratio, 4 h. Potency, µM (titrated, usually from 46.1 µM), for inactives: top-dose activity change, negative = inhibition, usual class: inhibitors. AID 493014, 2011. actives 0.05% (n = 340,000); active means well fitted inhibition curve with a large enough effect in the signal ratio, with a control signal flat, not every such curve was filed as active; inconclusive means small, poorly fitted or top-dose-only effect, or effect the other way, or a change in a side signal; the % refers to the signal ratio;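 further: potency means the concentration at half of the fitted maximal effect; plate controls were basal doxycycline-induced cells for no effect and cells given 10 µM MG132 for full effect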
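TMD8 human ABC-DLBCL cells with doxycycline-inducible IκBα–green luciferase fusion and unfused red luciferase, in 0.5% FBS medium; compounds up to 46 uM, 4 h at 37C. Green/red luminescence ratio, filter-overlap corrected, fitted to concentration-response curves.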
B2AR arrestin: qHTS assay of beta-arrestin-biased ligands of beta2-adrenergic receptor. Beta-2 adrenergic receptor (Homo sapiens), P07550. beta-arrestin recruitment to beta2AR, cell-based reporter. Potency, µM (doses to about 46.1 µM), inactives show top-dose activation, hits mostly activators. actives 0.02% (n = 330,000);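 further: potency means the concentration at half of the fitted maximal effect; 0% = DMSO controls and full agonism = EC100 isoproterenol or metaproterenol; nearly all actives have a fitted effect of over 65% in size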
PKM2 activator: qHTS Assay for Activators of Human Muscle isoform 2 Pyruvate Kinase | Potency, µM (titrated, usually from 57.5 µM), for inactives: top-dose activation, hits mostly activators | AID 1631, 2009 | actives 0.34% (n = 260,000) | purified PKM2, Kinase-Glo ATP luminescence, activation; response scale: 0% is enzyme alone, no compound; further: potency means the concentration at half of the fitted maximal effect; on the % scale 0 is the no-effect control and ±100 the full control effect; nearly all actives have a fitted effect of over 55% in size
Target sequence (P14618 whole entry, looked up, canonical isoform): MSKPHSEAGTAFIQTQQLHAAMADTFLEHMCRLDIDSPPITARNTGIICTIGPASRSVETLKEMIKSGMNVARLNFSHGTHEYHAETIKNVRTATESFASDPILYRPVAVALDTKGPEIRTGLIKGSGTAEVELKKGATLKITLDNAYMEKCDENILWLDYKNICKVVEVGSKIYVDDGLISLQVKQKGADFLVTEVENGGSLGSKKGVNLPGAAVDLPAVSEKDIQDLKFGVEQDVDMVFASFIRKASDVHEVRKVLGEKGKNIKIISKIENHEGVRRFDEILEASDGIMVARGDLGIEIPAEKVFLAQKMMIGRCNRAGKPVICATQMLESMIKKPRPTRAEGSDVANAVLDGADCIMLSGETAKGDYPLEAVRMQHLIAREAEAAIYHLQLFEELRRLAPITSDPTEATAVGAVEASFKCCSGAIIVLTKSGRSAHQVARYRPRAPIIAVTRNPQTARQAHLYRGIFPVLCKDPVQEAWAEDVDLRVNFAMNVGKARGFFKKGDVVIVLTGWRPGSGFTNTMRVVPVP
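hPK-M2, >95% pure; 0.1 mM ADP / 0.5 mM PEP final; imidazole pH7.2 buffer w/ 7 mM MgCl2, 50 mM KCl; 1 h RT; Kinase-Glo lum. Intermediate enzyme activity for dual inhibitor/activator qHTS.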
Pin1 inhibitor: qHTS Assay to Find Inhibitors of Pin1; Peptidyl-prolyl cis-trans isomerase NIMA-interacting 1 (Homo sapiens), Q13526; Pin1 FP peptide displacement, HiFluor488, 10 min; Potency, µM (top dose mostly 115 µM), without a hit: at the top dose activity, negative = inhibition, hits mostly inhibitors; actives 0.009% (n = 390,000); active means well fitted inhibition curve with a large enough effect in the polarisation, with a control signal flat, not every such curve was filed as active; inconclusive means small, poorly fitted or top-dose-only effect, or effect the other way, or a change in a side signal; inactive means no such curve, though single readings can be large or run the other way; the % refers to the polarisation; further: potency means the concentration at half of the fitted maximal effect; on the % scale 0 is the no-effect control and ±100 the full control effect
Target sequence (Q13526 whole entry, looked up): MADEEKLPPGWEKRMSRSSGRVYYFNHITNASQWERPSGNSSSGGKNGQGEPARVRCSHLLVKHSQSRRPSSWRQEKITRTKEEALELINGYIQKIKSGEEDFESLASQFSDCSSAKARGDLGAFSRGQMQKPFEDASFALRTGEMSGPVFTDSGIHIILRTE
miR-21 act: qHTS Assay for Modulators of miRNAs and/orActivators of miR-21; HeLa miR-21 FLuc reporter, luciferase, 48 h; Potency, µM (titrated, usually from 38.3 µM), inactives show top-dose activity change, positive = activation, usual class: activators; 340,000 tested, under 10 active;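 further: % of control where 0% means no effect; miR-21 action dims this reporter so a rising signal means less miR-21 action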
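HeLa miR-21-FLuc reporter line, endogenous miR-21; 2000 cells/well in DMEM/10% FBS; compound titration up to ~40uM final, 48 h, 37 degree Celsius; luciferase detection reagent, 15 min lysis, CCD luminescence.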
* = called active by the depositor; [ ] = dose if it differs, or a comment. The list is not random: actives were taken first. Their share in the collection is about 0.46%. Unless noted, the call rests on the fitted dose curve; in most records, active means well fitted curve in the direction sought with a large enough effect; inconclusive means small, poorly fitted or top-dose-only effect, or another doubt; inactive means no such curve, though single readings can be large; an effect the other way counts as inactive or inconclusive.

What do the screens show for `CC(=O)Nc1ccc(S(=O)(=O)Nc2nnc(C(C)(C)C)s2)cc1`?
PINK1 expr mod: -3%[38.3 µM]; BCR signal inh: 4%; B2AR arrestin: 0%; PKM2 activator: 16µM*; Pin1 inhibitor: -11%; miR-21 act: -3%

Results for NS(=O)(=O)c1ccc(CCNC(c2ccccc2)c2ccccc2)cc1 ?
PINK1 expr mod: 1%; BCR signal inh: inconclusive; B2AR arrestin: 0%; Pin1 inhibitor: 1%; miR-21 act: 14%

Results for CCOC(=O)c1c(NC(=O)c2cc(=O)c3c(C)cc(C)cc3o2)sc2c1CCC2 ?
PINK1 expr mod: 32µM*; Pin1 inhibitor: -6%; miR-21 act: -2%

Results for CCn1nc(C)cc1C(=O)NCC1Cc2cc(C)cc(-c3ccccc3C(=O)OC)c2O1 (configuration not stated) ?
PINK1 expr mod: 1%

How did COc1ccc(NC(=O)CSc2n[nH]c(C(C)C)n2)c([N+](=O)[O-])c1 do in these assays?
PINK1 expr mod: -3%; BCR signal inh: 0%; B2AR arrestin: 0%; PKM2 activator: 20%; Pin1 inhibitor: -4%; miR-21 act: 6%

What do the screens show for `c1ccc(Cn2nnc3c(N4CCCC4)ncnc32)cc1`?
PINK1 expr mod: -4%[38.3 µM]; BCR signal inh: 1%; B2AR arrestin: 0%; PKM2 activator: 16µM*; Pin1 inhibitor: -12%; miR-21 act: -23%

Results for CCOC(=O)c1sc(NC(=O)CSc2nc(C)cc(C)n2)c(C#N)c1C ?
PINK1 expr mod: 11%[38.3 µM]; BCR signal inh: 5%; B2AR arrestin: 0%; PKM2 activator: -1%; Pin1 inhibitor: 45%; miR-21 act: -4%

Results for COc1ccc(C(C)N(C)Cc2nc(N3CCN(C(=O)c4ccco4)CC3)c3ccccc3n2)cc1 (configuration not stated) ?
PINK1 expr mod: 2%

Results for O=C(Nc1cccc(Cl)c1)Nc1cc(S(=O)(=O)N2CCCCC2)ccc1Cl ?
PINK1 expr mod: 14µM*; BCR signal inh: inconclusive; B2AR arrestin: 3%; PKM2 activator: 10%; Pin1 inhibitor: 12%; miR-21 act: inconclusive

What do the screens show for `Cc1c(C(=O)NCC2COCCO2)cnn1-c1ncc2c(n1)-c1ccccc1CC2` (configuration not stated)?
PINK1 expr mod: -1%

Results for Cc1cc(S(=O)(=O)Nc2ccc3c(c2)COC3=O)ccc1F ?
PINK1 expr mod: 1%; BCR signal inh: 1%; B2AR arrestin: -2%; PKM2 activator: 11µM*; Pin1 inhibitor: 6%; miR-21 act: -13%

Results for Cc1ccc(-c2nc3c(c(=O)[nH]c(=O)n3Cc3ccccc3)n2Cc2ccccc2)o1 ?
PINK1 expr mod: 6%; BCR signal inh: inconclusive; B2AR arrestin: 0%; PKM2 activator: 18µM*; Pin1 inhibitor: inconclusive; miR-21 act: 15%

How did Cc1cc(SCn2nnc3ccccc3c2=O)nc2ccccc12 do in these assays?
PINK1 expr mod: 1%; BCR signal inh: 0%; B2AR arrestin: -1%; PKM2 activator: 3%; Pin1 inhibitor: -2%; miR-21 act: -6%

What do the screens show for `Cc1ccc(CNC(=O)CCS(=O)(=O)c2cc(Br)cc3c2N(C(=O)C2CC2)CC3)o1`?
PINK1 expr mod: 3%; BCR signal inh: 1%; B2AR arrestin: 0%; PKM2 activator: 7.9µM*; Pin1 inhibitor: -9%; miR-21 act: -6%

Results for Cc1ccc(/C=C/C(=O)N2CCN(S(=O)(=O)c3c(C)c(C)cc(C)c3C)CC2)o1 ?
PINK1 expr mod: 2%; BCR signal inh: 7%; B2AR arrestin: 0%; PKM2 activator: 3.2µM*; Pin1 inhibitor: 47%; miR-21 act: -4%

What do the screens show for `NC(=O)C1CCN(c2nc(-c3ccc(OC(F)(F)F)cc3)cs2)CC1`?
Pin1 inhibitor: -19%

How did CCOC(=O)c1sc(NC(=O)CSc2n[nH]c(-c3ccccc3)n2)c(C#N)c1C do in these assays?
PINK1 expr mod: 16µM*; BCR signal inh: inconclusive; B2AR arrestin: 3%; PKM2 activator: -10%; Pin1 inhibitor: 15%; miR-21 act: 5%

What do the screens show for `COCCN(C)C(=O)c1cnn(-c2ncc3c(n2)-c2ccccc2CC3)c1C`?
PINK1 expr mod: 1%

Results for COc1ccc(NC(=O)CSc2n[nH]c(N)n2)c([N+](=O)[O-])c1 ?
PINK1 expr mod: -2%[38.3 µM]; BCR signal inh: -9%; B2AR arrestin: 0%; PKM2 activator: 14µM*; Pin1 inhibitor: -3%; miR-21 act: -6%

Results for COc1ccc(/C=N/Nc2nc(-c3ccc(C)cc3)c(NC(C)=O)s2)cc1OC ?
PINK1 expr mod: -1%; BCR signal inh: inconclusive; B2AR arrestin: 0%; PKM2 activator: 10µM*; Pin1 inhibitor: 0%; miR-21 act: 4%

Results for Cc1ccc(CSc2nnc(SCC(=O)N/N=C/c3c[nH]c4ccccc34)s2)cc1 ?
PINK1 expr mod: 0%; BCR signal inh: 1%; B2AR arrestin: 0%; PKM2 activator: 25µM*; Pin1 inhibitor: inconclusive; miR-21 act: 8%

What do the screens show for `c1ccc(C(NCCNC(c2ccccc2)c2ccccc2)c2ccccc2)cc1`?
PINK1 expr mod: 40µM*; BCR signal inh: -1%; B2AR arrestin: 1%; PKM2 activator: 1%; Pin1 inhibitor: 2%; miR-21 act: 11%

What do the screens show for `O=C(CCl)Nc1nc(-c2ccco2)c(-c2ccco2)s1`?
PINK1 expr mod: -2%; BCR signal inh: inconclusive; B2AR arrestin: -1%; PKM2 activator: 27%; Pin1 inhibitor: 33%; miR-21 act: -1%

What do the screens show for `CC(=O)c1ccc(Nc2nc3ccccc3nc2NS(=O)(=O)c2cccs2)cc1`?
PINK1 expr mod: 40µM*; BCR signal inh: inconclusive; B2AR arrestin: 0%; PKM2 activator: 1%; Pin1 inhibitor: -3%; miR-21 act: 2%

Results for O=C1CCc2cc(S(=O)(=O)Nc3ccc(Cl)cc3)ccc2N1 ?
Pin1 inhibitor: 0%

What do the screens show for `O=C(CNc1ccc(C(F)(F)F)cc1)Nc1cccc(S(=O)(=O)N2CCCC2)c1`?
PINK1 expr mod: 4%; BCR signal inh: inconclusive; B2AR arrestin: 0%; Pin1 inhibitor: inconclusive

High-throughput results from PubChem BioAssay.
